In PubChem BioAssay (Tox21) one finds Potency data, which are given here for 29 compounds.

Results filed as inconclusive are left out. Calls of active or inactive are those of the source. Calls follow the shape of the dose curve; as a rule, active = well fitted curve in the direction sought with a large enough effect in the repeat runs; inconclusive = weak or mixed curves; inactive = no such curve, though single readings can be large; an effect the other way counts as inactive or inconclusive. Residues, ends and D or L forms follow the SMILES beside them.

Experiment [1] can be described thus: qHTS assay to identify small molecule antagonists of the glucocorticoid receptor (GR) signaling pathway - cell viability counter screen (AID 720693). Also: nearly all actives have a fitted effect of over 55% in size. A general note: Quantitative high-throughput screening tests each substance at several concentrations.
The nature of experiment [2]: qHTS assay for identifying genotoxic compounds that show differential cytotoxicity against isogenic chicken DT40 cell lines with known DNA damage response pathways - wild type cell line (AID 743012). Also: nearly all actives have a fitted effect of over 60% in size. Also: potency is read from the fitted curve at half-maximal effect. The method in brief: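 Wild type DT40, 300 cells/well, ~0.5 h settle at 37 C/5% CO2; compounds in DMSO added by pintool; 40 h at 37 C/5% CO2; CellTiter-Glo, 30 min RT; luminescence.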

Experiment [3] can be described thus: qHTS assay for identifying genotoxic compounds that show differential cytotoxicity against isogenic chicken DT40 cell lines with known DNA damage response pathways - Rad54/Ku70 mutant cell line (AID 743015). Also: nearly all actives have a fitted effect of over 60% in size. Also: potency is read from the fitted curve at half-maximal effect.
Experiment [4] can be described thus: qHTS assay to identify small molecule antagonists of the androgen receptor (AR) signaling pathway - cell viability counter screen (AID 743033; also: nearly all actives have a fitted effect of over 45% in size).
Experiment [5] can be described thus: qHTS assay to identify small molecule antagonists of the androgen receptor (AR) signaling pathway using the MDA cell line - cell viability counter screen (AID 743041; also: nearly all actives have a fitted effect of over 45% in size; also: potency is read from the fitted curve at half-maximal effect). The method in brief: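 Viability counter screen run alongside the AR antagonist reporter: cells seeded 5 h before compound, R1881 added, 16 h incubation at 37C without CO2, fluorescent CellTiter-Fluor signal quantified.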

Experiment [6] in a line: qHTS assay for identifying genotoxic compounds that show differential cytotoxicity against isogenic chicken DT40 cell lines with known DNA damage response pathways - Rev3 mutant cell line (AID 743014). Also: nearly all actives have a fitted effect of over 55% in size. Also: potency is read from the fitted curve at half-maximal effect.
In experiment [7] the target is Androgen receptor (Homo sapiens) (UniProt P10275). Briefly: qHTS assay to identify small molecule antagonists of the androgen receptor (AR) signaling pathway using the MDA cell line (AID 743042; also: nearly all actives have a fitted effect of over 55% in size). The method in brief:
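MDA-kb2 cells (human breast carcinoma, stably carrying an MMTV-luciferase reporter responsive to AR and GR) were plated at 3,000 cells/well and preincubated 5 hr at 37C, then given compound plus R1881 agonist for 16 h. ONE-Glo luminescence was read.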

Experiment [8] has the same target. Description: qHTS assay to identify small molecule agonists of the androgen receptor (AR) signaling pathway using the MDA cell line (AID 743040; also: nearly all actives have a fitted effect of over 20% in size). The method in brief:
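Luminescence from ONE-Glo, read after 30 min at room temperature, reflects MMTV-driven luciferase in MDA-kb2 cells (AR- and GR-responsive). Treatment lasted 16 h at 37C, 0% CO2.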

Chain of Androgen receptor (Homo sapiens) (P10275 whole entry, looked up): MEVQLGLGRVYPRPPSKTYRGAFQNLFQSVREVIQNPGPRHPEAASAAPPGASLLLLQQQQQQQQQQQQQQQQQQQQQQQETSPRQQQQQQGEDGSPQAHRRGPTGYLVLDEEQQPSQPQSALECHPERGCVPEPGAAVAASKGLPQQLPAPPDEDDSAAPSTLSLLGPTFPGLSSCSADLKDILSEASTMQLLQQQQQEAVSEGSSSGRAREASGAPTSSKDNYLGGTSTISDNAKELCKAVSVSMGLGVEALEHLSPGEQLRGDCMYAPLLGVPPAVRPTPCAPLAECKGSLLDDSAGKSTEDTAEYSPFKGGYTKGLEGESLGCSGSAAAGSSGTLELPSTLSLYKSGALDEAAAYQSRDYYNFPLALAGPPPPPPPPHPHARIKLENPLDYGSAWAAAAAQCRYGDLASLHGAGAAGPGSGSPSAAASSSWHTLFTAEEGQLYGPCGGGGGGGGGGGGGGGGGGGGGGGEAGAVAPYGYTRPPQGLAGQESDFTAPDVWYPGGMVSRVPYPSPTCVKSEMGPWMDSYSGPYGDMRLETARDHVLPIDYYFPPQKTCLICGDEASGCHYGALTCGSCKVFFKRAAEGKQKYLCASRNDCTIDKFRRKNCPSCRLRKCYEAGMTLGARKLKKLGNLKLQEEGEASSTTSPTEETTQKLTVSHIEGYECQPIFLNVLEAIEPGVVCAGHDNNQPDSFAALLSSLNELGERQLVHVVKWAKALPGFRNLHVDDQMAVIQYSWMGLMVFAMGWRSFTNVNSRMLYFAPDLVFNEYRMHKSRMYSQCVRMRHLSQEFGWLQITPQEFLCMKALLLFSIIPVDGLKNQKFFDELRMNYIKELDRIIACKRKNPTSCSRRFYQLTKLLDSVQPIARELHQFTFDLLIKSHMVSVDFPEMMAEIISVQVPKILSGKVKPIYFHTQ

With `CC(C)C[C@@H](NC(=O)[C@@H](O)[C@H](N)Cc1ccccc1)C(=O)O`, the Potency result in experiment [1], in experiment [2], in experiment [3], in experiment [4] and in experiment [5] was “inactive” in each case.
As for `CC/C=C\C/C=C\C/C=C\C/C=C\C/C=C\CCCC(=O)O`, the Potency entry in experiment [1], in experiment [6], in experiment [3], in experiment [4] and in experiment [5] was “inactive” in each case.
Turning to `CC/C=C\C/C=C\C/C=C\C/C=C\C/C=C\C/C=C\CCC(=O)O`, the Potency result in experiment [1], in experiment [4] and in experiment [5] was “inactive” in each case. The Potency in experiment [2] is 26.6 µM (active).
As for `CC(C)(C)c1ccc2c(S(=O)(=O)O)c(C(C)(C)C)ccc2c1`, the Potency entry in experiment [1], in experiment [2], in experiment [3], in experiment [4] and in experiment [5] was “inactive” each time.
`CCCOC(=O)c1ccccc1O`: the Potency result in experiment [1], in experiment [2], in experiment [3], in experiment [4] and in experiment [5] was “inactive” each time.
Take `O=C(O)c1cc(=O)c2c3nc4ccccc4oc-3cc(=O)c2[nH]1`: the Potency result in experiment [1], in experiment [6] and in experiment [4] was “inactive” in each case.
Consider `CC(C)[C@H](NC(=O)[C@H](CC(=O)O)NC(=O)[C@H](CCCCN)NC(=O)[C@@H](N)CCCN=C(N)N)C(=O)N[C@@H](Cc1ccc(O)cc1)C(=O)O` (H-RKDVY-OH), for which the Potency entry in experiment [1], in experiment [2], in experiment [3], in experiment [4] and in experiment [5] was “inactive” throughout.
Regarding `Nc1nc(NC2CC2)c2ncn([C@@H]3C=C[C@@H](CO)C3)c2n1`, the Potency result in experiment [1], in experiment [2], in experiment [3], in experiment [4] and in experiment [5] was “inactive” in each case.
Turning to `CCOC(=O)Cc1ccc(-c2ccccc2)cc1`, the Potency entry in experiment [1], in experiment [6], in experiment [3], in experiment [4] and in experiment [5] was “inactive” throughout.
With `CC(C)COC(=O)OCN1C(=O)CN(CCN2CC(=O)N(COC(=O)OCC(C)C)C(=O)C2)CC1=O`, the Potency entry in experiment [1], in experiment [6], in experiment [4] and in experiment [5] was “inactive” in each case. In experiment [3], the Potency is 0.188 µM (active).
Take `Cc1cn([C@H]2C[C@H](O)[C@@H](CO)O2)c(=O)[nH]c1=O`: the Potency result in experiment [1], in experiment [2], in experiment [3] and in experiment [5] was “inactive” throughout.
Regarding `CCN(CC)C(=O)[C@]1(c2ccccc2)C[C@@H]1CN`, the Potency entry in experiment [1], in experiment [2], in experiment [3] and in experiment [5] was “inactive” each time.
Consider `Cc1ccc2nc(-c3ccc(N)cc3)sc2c1S(=O)(=O)O`, for which the Potency result in experiment [1], in experiment [6], in experiment [4], in experiment [5] and in experiment [7] was “inactive” in each case. In experiment [3], the Potency was 26.9 µM (active).
As for `N#Cc1c(N(CC(=O)O)CC(=O)O)sc(C(=O)O)c1CC(=O)O`, the Potency result in experiment [1], in experiment [2], in experiment [3], in experiment [4] and in experiment [5] was “inactive” each time.
For `c1ccc2occc2c1`, the Potency entry in experiment [5] was “inactive”.
`CC(=O)NC[C@H]1CN(c2ccc(N3CCOCC3)c(F)c2)C(=O)O1`: the Potency result in experiment [1], in experiment [4] and in experiment [5] was “inactive” in each case.
Consider `CC1=C(/C=C/C(C)=C/C=C/C(C)=C\C(=O)O)C(C)(C)CCC1`, for which the Potency in experiment [2] was 61.3 µM (active); in experiment [6] it was 61.3 µM (active); in experiment [3] it was 68.8 µM (active). Moreover, the Potency result in experiment [5] was “inactive”.
`Clc1nc(C(Cl)(Cl)Cl)c(Cl)c(Cl)c1Cl`: the Potency in experiment [2] was 21.7 µM (active); in experiment [6], 19.3 µM (active); in experiment [3], 27.3 µM (active).
Turning to `CC(O)(c1ccc(Cl)cc1)c1ccc(Cl)cc1`, the Potency result in experiment [5] was “inactive”.
Take `CN1CCN(CCCN2c3ccccc3Sc3ccc(C(F)(F)F)cc32)CC1`: the values for the Potency in experiment [2], in experiment [6] and in experiment [3] were 5.31 µM (active), 2.11 µM (active) and 5.31 µM (active), respectively.
As to `CCCCCCCCOC(=O)c1cc(O)c(O)c(O)c1`, the Potency in experiment [2] was 0.545 µM (active); in experiment [6], 1.37 µM (active); in experiment [3] it was 0.611 µM (active); in experiment [5] it was 48.6 µM (active).
Take `CCCCC/C=C\C=C\C(=O)OCC`: the results for the Potency in experiment [2], in experiment [6] and in experiment [3] were 12.7 µM (active), 16 µM (active) and 12.7 µM (active), respectively.
On to `CNCCC=C1c2ccccc2CCc2ccccc21`, for which the Potency is 6.68 µM (active) in experiment [2], 11.9 µM (active) in experiment [6] and 11.9 µM (active) in experiment [3].
Take `N=C(N)c1ccc(/C=C/c2ccc(C(=N)N)cc2O)cc1`: the Potency entry in experiment [1], in experiment [4] and in experiment [5] was “inactive” in each case.
With `CCC(C)(C)c1ccc(CC(C)CN2C[C@@H](C)O[C@@H](C)C2)cc1` (some centres not stated), the figures for the Potency in experiment [2], in experiment [6] and in experiment [3] were 0.841 µM (active), 0.668 µM (active) and 0.841 µM (active), respectively. Moreover, the Potency entry in experiment [4] was “inactive”.
Take `CCCCCCCCCCCCCCCCC(C(=O)O)C(O)(CC(=O)O)C(=O)O` (configuration not stated): the Potency result in experiment [2], in experiment [6], in experiment [3], in experiment [4], in experiment [8] and in experiment [5] was “inactive” each time. In addition, in experiment [7], the Potency entry was “inactive”.
Consider `CC(C)[N+]1(C)[C@@H]2CC[C@H]1CC(OC(=O)C(CO)c1ccccc1)C2` (some centres not stated), for which the Potency entry in experiment [1], in experiment [4] and in experiment [5] was “inactive” in each case.
As for `CCCC(=O)c1cc(O)c(O)cc1O`, the Potency is 24.3 µM (active) in experiment [2], 29.8 µM (active) in experiment [6] and 45 µM (active) in experiment [3]. Moreover, the Potency entry in experiment [8] and in experiment [7] was “inactive” in each case.
As for `COc1cc2c(c(OC)c1OC)-c1c(cc3c(c1OC)OCO3)C[C@@H](C)[C@](C)(O)C2`, the Potency result in experiment [1], in experiment [6], in experiment [4] and in experiment [5] was “inactive” in each case.
